# Experimental data as given in publication PMC4552634, “A New Set of Chemical Starting Points with Plasmodium falciparum Transmission-Blocking Potential for Antimalarial Drug Discovery” (PLoS ONE, 2015).
# Where two headings read alike, the source gives them in different places. About 3,200 (25%) of roughly 13,000 compounds showed an effect of 50% or more. Some of the results follow.
# Tested on: P. falciparum stage V gametocytes
# Design: BacTiter-Glo ATP luminescence viability of purified stage V gametocytes in 384-well plates, per cent inhibition versus DMSO
# Conditions: 48 h, 5 µM, inhibitor
Compound,% Inhibition,% Inhibition (% Inhibition)
CC(=O)Nc1ccc2[nH]cc(C3CCN(CC4CCC(NC(=O)/C=C/c5ccc(Cl)c(Cl)c5)CC4)CC3)c2c1 (centres unmarked) [TCMDC-139852],–,29.73%
CCOc1ccc2nc(C)cc(NN=Cc3ccccc3F)c2c1 [TCMDC-142092],61.8%,–
O=C(/C=C/c1ccc(Cl)c(Cl)c1)NC1CCC(CN2CCC(c3c[nH]c4cc(C(F)(F)F)ccc34)CC2)CC1 (centres unmarked) [TCMDC-139869],–,50.13%
CCC(c1ccccc1)c1nn2c(-c3cccs3)nnc2s1 (centres unmarked) [TCMDC-123825],7.835%,–
CC(=O)Nc1ccc2[nH]cc(C3CCN(CC4CCC(NC(=O)/C=C/c5ccc(Cl)c(Cl)c5)CC4)CC3)c2c1 (centres unmarked) [TCMDC-139851],–,9.174%
COc1cc(NC(=O)Nc2cccc3ccccc23)c(OC)cc1Cl [TCMDC-123751],9.254%,–
O=C(NCCN1CCOCC1)c1ccc(-c2ccc(CNCCCc3ccccc3)cc2)nc1 [TCMDC-134245],16.29%,–
COc1ccc(C=CC(=O)NC(=O)c2ccccc2OC(=O)c2ccccc2)cc1OC [TCMDC-125709],14.45%,–
CCCCCCCOc1ccc(NC(=O)Nc2ccc(Cn3ncc(N4CCCNCC4)c(Cl)c3=O)cc2)cc1 [TCMDC-133318],42.33%,–
O=C(/C=C/c1ccc(Cl)c(Cl)c1)NC1CCC(CN2CCC(c3c[nH]c4cc(C(F)(F)F)ccc34)CC2)CC1 (centres unmarked) [TCMDC-139868],–,4.839%
c1cc(C2=NC3CCCCC3N2)ccc1OCCCCCOc1ccc(C2=NC3CCCCC3N2)cc1 (centres unmarked) [TCMDC-137802],132.6%,–
COc1ccc(Oc2ccc(-c3c(C)[nH]c(C)c(Cl)c3=O)cc2)cc1 [TCMDC-136134],78.59%,–
OC(CNc1ccnc(Nc2ccccc2)n1)c1cccc(C(F)(F)F)c1 (centres unmarked) [TCMDC-136588],30.58%,–
NC(=O)c1ccc2[nH]cc(C3CCN(CC4CCC(NC(=O)/C=C/c5ccc(Cl)c(Cl)c5)CC4)CC3)c2c1 (centres unmarked) [TCMDC-139885],–,5.306%
Cc1ccc2[nH]cc(C3CCN(CC4CCC(NC(=O)/C=C/c5ccc(Cl)c(Cl)c5)CC4)CC3)c2c1 (centres unmarked) [TCMDC-139629],–,74.07%
O=C(Nc1ccc(C(F)(F)F)cc1)c1cccc(S(=O)(=O)NC2CCN(CC3CCCCC3)CC2)c1 [TCMDC-133671],8.091%,–
O=C(Nc1ccc2ccccc2c1)N1CCC(NCc2cccc([N+](=O)[O-])c2)CC1 [TCMDC-141278],22.21%,–
O=C(/C=C/c1ccc(Cl)cc1)NC1CCC(CN2CCC(c3c[nH]c4ccccc34)CC2)CC1 (centres unmarked) [TCMDC-139716],–,101.2%
Cc1ccc2[nH]cc(C3CCN(CC4CCC(NC(=O)/C=C/c5ccc(Cl)c(Cl)c5)CC4)CC3)c2c1 (centres unmarked) [TCMDC-139630],–,-23.48%

Compound,% Inhibition,% Inhibition (% Inhibition)
Cc1cccc2nc(-c3ccc(-c4cccc(CNCC5CCCO5)c4)s3)[nH]c12.O=C(O)C(F)(F)F (stereo not drawn) [TCMDC-133094],10.18%,–
O=C(C=Cc1ccc(F)c(Br)c1)NC1CCC(CN2CCC(c3c[nH]c4ccccc34)CC2)CC1 (centres unmarked) [TCMDC-139908],–,99.67%
CCCc1ccc(NC(=O)c2ccc(CN3CCCN(CC4CCCCC4)CC3)cc2)cc1 [TCMDC-136420],-21.41%,–
CCOC(=O)c1ccc(OCCCCCCOc2ccc(Br)cc2)cc1 [TCMDC-131409],4.056%,–
CCCC(C)C(=O)N1CCOC(COCc2cccc(C(F)(F)F)c2)(c2ccc(Cl)cc2)C1 (stereo not drawn) [TCMDC-141953],24.89%,–
CC[C@@]1(O)C(=O)OCc2c1cc1n(c2=O)Cc2c-1nc1cc3c(cc1c2CN1CCOCC1)OCO3 [TCMDC-131876],7.387%,–
c1ccc(Oc2ccc(Nc3ccnc4cc(-c5ccc(CNCCN6CCOCC6)o5)ccc34)cc2)nc1 [TCMDC-138423],-53.28%,–
CCc1cccc2c(C#N)cn(CC(=O)Nc3ccc(OC)cc3)c12 [TCMDC-123527],78.76%,–
CCOc1ccc(C(=O)N2CCOC(CCN3CCC(c4ccccc4)CC3)(c3ccc(Cl)c(Cl)c3)C2)cc1 (centres unmarked) [TCMDC-135344],-65.78%,–
NC1=NC2(CCCCC2)N(OCCCOc2cccc3ccccc23)C(N)=N1 [TCMDC-131649],49.63%,–
O=C(C=Cc1ccc(F)c(Br)c1)NC1CCC(CN2CCC(c3c[nH]c4ccccc34)CC2)CC1 (centres unmarked) [TCMDC-139919],–,-60.64%
CC(C)c1cc2c(ccc3nc(N)nc(N)c32)[nH]1 [TCMDC-137847],19.02%,–
CCCc1cc(Cc2cnc(N)nc2N)cc(CCC)c1OCCCCC(=O)OCC [TCMDC-137294],0.6782%,–
COc1ccc(NC(=O)N2CCc3ccc(OCCN(C(C)C)C(C)C)cc32)cc1C(F)(F)F [TCMDC-140253],-24.24%,–
CC[C@H](C)CNC(=O)c1cccc(-c2ccc(CN3CCC(N4CCCC4)CC3)cc2)n1 [TCMDC-134249],57.67%,–
NC(=O)c1ccc2[nH]cc(C3CCN(CC4CCC(NC(=O)/C=C/c5ccc(Cl)c(Cl)c5)CC4)CC3)c2c1 (centres unmarked) [TCMDC-139886],–,70.38%
COc1ccccc1C1CCN(Cc2csc(NC(=O)c3ccc(-c4ccc(C(F)(F)F)cc4)cc3)n2)CC1 [TCMDC-138781],-44.16%,–
COc1cccc(NC(=O)c2ccc(NCCCN3CCC(C)CC3)c([N+](=O)[O-])c2)c1 [TCMDC-125690],0.09701%,–
O=C(/C=C/c1ccc(Cl)c(Cl)c1)NCCCCCN1[C@@H]2CC[C@H]1CC(c1c[nH]c3ccc(O)cc13)C2 (some centres unmarked) [TCMDC-139295],–,11.46%
